Source: the supplement of paper PMC11732987, “Enantioselective OTUD7B fragment discovery through chemoproteomics screening and high-throughput optimisation” (Communications Chemistry, 2025)

Legend:
Test in all cases: log2 ratio of Biotin-Ahx-Ub-VS probe labelling (fragment/DMSO); higher = less target engagement (more negative = stronger competition), active = hit call of the paper (q ≤ 0.05, log2 ratio ≤ -1)
Conditions in all cases: compound concentration: 200 uM; treatment time: 3 h
USP34 = USP34 (UniProt Q70CQ2)
Sequence of USP34 (Q70CQ2 whole entry, the tested form may be a part): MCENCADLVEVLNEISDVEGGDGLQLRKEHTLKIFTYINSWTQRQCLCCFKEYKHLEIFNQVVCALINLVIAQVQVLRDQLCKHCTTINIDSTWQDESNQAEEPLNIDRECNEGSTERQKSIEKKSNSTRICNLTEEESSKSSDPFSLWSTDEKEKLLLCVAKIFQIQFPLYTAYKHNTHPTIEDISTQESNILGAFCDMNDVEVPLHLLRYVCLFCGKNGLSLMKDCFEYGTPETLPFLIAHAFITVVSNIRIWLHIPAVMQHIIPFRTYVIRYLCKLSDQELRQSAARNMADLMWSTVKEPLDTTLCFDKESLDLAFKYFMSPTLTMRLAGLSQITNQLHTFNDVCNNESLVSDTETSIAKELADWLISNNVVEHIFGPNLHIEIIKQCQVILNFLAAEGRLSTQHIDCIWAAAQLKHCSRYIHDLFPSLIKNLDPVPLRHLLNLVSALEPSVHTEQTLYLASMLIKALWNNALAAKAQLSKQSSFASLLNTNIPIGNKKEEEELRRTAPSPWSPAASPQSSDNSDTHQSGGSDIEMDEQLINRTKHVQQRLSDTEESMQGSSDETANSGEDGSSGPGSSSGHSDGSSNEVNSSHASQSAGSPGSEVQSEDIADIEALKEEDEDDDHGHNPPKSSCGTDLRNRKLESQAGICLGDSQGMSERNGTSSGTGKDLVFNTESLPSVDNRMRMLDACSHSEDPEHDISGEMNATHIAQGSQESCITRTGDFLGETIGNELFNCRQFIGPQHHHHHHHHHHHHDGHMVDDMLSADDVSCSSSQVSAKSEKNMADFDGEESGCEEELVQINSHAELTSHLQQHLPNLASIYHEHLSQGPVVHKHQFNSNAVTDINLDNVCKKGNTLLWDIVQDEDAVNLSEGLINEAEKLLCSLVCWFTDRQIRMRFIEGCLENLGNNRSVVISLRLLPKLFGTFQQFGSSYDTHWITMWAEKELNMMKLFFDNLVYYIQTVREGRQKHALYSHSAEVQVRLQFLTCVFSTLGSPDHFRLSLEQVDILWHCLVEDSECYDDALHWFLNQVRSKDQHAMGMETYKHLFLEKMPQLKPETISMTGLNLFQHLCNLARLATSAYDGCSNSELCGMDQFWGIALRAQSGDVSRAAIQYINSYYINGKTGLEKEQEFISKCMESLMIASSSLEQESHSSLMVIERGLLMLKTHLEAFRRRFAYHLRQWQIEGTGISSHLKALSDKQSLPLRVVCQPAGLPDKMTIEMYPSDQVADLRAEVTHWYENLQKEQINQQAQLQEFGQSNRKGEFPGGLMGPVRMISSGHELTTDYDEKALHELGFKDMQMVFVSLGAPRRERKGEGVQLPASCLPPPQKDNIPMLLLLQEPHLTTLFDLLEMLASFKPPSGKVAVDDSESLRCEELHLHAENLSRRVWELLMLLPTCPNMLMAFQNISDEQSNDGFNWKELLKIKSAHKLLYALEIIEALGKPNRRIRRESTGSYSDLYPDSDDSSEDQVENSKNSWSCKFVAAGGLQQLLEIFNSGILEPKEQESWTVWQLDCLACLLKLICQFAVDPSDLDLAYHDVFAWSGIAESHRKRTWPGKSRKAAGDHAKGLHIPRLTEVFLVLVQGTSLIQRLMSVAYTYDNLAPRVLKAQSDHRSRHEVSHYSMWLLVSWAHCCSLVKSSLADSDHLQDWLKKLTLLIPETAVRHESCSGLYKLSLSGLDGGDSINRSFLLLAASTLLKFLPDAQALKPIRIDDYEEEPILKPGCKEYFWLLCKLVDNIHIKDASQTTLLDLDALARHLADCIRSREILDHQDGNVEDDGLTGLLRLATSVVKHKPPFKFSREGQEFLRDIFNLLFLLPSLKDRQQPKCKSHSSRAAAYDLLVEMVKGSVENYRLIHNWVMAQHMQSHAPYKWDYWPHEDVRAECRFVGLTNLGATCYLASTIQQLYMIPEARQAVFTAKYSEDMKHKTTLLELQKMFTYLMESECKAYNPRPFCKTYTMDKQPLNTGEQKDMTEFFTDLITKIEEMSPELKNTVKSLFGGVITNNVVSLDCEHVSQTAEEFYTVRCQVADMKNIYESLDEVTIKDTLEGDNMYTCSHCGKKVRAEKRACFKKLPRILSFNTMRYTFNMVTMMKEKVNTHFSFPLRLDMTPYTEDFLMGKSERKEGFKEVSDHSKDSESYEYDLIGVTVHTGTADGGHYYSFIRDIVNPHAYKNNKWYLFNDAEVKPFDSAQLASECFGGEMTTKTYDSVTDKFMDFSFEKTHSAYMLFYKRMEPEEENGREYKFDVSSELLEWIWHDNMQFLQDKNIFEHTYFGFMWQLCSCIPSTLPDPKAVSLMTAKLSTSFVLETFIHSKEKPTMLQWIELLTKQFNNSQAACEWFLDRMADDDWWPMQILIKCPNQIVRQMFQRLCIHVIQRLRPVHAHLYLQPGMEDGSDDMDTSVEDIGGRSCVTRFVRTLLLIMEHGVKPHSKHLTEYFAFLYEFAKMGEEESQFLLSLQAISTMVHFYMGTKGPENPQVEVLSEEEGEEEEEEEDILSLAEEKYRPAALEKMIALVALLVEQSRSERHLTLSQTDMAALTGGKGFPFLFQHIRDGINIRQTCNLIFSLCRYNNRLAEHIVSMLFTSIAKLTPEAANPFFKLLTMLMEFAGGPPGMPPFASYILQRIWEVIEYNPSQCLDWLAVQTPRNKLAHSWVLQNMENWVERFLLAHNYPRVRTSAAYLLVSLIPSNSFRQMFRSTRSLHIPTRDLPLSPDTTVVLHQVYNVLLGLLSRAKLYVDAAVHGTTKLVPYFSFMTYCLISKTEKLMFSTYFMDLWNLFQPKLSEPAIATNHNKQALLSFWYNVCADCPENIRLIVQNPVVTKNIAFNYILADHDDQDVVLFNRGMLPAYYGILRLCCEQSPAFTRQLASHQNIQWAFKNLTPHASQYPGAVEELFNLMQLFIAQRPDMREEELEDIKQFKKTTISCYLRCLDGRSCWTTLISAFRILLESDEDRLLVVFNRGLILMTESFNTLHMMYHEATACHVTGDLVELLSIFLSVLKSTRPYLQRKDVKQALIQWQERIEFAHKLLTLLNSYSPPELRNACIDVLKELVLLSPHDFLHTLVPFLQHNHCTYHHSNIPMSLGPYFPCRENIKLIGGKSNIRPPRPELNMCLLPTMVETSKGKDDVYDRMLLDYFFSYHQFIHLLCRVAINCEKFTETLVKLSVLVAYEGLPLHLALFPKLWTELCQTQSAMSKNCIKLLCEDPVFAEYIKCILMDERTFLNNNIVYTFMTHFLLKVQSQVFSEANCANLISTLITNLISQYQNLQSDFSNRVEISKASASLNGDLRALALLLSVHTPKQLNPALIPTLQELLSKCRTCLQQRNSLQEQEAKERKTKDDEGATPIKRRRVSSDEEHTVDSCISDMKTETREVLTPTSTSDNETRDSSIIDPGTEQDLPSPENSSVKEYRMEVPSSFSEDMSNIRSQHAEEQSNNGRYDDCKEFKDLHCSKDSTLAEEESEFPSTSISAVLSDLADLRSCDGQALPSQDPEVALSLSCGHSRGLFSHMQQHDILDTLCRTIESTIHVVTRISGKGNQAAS
Method in brief: (§1)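 Global-median-normalised Spectronaut label-free quantities were compared by unpaired t-test, and values are average log2 ratios of fragment over vehicle. Only proteins with ≥2 unique peptides were used. HEK293T lysate (495 µg per sample) was treated in triplicate with fragment at 200 µM or vehicle for 3 h and then with Biotin-Ahx-Ub-VS at 0.5 µM final for 1 h. Labelled DUBs were then NeutrAvidin-enriched, digested with LysC and trypsin, and run by diaPASEF LC-MS/MS.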

USP36 = molecular target: T1, USP36 (UniProt Q9P275)
T1 sequence (whole entry): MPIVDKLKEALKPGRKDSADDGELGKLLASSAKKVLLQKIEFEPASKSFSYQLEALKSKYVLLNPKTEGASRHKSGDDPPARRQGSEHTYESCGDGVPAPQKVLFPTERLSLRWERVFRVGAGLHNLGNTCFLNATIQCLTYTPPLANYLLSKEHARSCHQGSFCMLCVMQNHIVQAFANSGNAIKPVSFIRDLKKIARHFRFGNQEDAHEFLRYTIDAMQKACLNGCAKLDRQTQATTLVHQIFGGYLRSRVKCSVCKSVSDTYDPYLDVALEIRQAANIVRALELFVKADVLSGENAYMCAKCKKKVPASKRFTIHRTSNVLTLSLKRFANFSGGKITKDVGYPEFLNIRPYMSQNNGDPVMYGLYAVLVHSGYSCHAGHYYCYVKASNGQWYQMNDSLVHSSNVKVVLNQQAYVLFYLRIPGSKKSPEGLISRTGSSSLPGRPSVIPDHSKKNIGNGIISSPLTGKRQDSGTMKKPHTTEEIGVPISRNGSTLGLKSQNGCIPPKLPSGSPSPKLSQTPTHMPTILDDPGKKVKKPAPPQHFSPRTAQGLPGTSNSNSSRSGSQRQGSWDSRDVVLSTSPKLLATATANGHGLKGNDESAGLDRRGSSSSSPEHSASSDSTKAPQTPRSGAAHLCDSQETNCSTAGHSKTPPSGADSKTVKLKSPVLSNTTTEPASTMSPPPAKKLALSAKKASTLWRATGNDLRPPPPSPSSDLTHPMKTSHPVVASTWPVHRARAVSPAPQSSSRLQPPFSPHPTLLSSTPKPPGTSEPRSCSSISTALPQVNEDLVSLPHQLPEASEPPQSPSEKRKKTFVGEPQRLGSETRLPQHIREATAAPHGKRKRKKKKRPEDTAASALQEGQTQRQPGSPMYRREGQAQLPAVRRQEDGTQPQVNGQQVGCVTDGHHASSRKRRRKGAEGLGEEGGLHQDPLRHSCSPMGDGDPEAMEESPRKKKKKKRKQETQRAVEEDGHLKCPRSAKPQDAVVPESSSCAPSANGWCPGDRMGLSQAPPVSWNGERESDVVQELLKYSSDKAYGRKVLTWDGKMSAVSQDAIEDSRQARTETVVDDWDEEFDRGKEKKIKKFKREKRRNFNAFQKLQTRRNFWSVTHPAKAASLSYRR
Method in brief: as §1

USP38 = molecular target: T2, USP38 (UniProt Q8NB14)
T2 sequence (whole entry): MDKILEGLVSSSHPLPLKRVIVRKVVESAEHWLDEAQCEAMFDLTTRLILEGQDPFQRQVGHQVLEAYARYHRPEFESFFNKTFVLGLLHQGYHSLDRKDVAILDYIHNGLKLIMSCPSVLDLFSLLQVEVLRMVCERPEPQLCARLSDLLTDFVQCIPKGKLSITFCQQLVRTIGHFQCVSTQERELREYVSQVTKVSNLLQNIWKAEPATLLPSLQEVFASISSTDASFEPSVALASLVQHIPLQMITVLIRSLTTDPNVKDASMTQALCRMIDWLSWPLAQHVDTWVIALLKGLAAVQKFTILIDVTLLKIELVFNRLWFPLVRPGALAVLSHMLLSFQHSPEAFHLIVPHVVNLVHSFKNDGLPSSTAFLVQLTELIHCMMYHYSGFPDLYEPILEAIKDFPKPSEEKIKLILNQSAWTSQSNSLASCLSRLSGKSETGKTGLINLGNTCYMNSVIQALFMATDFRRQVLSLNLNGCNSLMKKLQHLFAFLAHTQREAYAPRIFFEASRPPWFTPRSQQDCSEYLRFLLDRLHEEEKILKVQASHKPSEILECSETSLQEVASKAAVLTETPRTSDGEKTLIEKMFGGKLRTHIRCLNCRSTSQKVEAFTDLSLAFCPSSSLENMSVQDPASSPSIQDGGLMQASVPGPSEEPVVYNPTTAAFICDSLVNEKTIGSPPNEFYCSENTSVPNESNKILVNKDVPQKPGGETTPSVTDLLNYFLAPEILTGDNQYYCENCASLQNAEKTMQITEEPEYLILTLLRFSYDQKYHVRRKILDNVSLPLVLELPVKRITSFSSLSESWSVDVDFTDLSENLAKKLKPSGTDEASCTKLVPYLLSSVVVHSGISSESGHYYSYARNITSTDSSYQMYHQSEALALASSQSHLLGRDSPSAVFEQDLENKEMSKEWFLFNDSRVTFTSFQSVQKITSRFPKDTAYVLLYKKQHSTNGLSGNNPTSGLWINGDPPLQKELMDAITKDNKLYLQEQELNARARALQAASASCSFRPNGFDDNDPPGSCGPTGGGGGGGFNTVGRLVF
Method in brief: as §1

USP39 = molecular target: T3, USP39 (UniProt Q53GS9)
T3 sequence (whole entry): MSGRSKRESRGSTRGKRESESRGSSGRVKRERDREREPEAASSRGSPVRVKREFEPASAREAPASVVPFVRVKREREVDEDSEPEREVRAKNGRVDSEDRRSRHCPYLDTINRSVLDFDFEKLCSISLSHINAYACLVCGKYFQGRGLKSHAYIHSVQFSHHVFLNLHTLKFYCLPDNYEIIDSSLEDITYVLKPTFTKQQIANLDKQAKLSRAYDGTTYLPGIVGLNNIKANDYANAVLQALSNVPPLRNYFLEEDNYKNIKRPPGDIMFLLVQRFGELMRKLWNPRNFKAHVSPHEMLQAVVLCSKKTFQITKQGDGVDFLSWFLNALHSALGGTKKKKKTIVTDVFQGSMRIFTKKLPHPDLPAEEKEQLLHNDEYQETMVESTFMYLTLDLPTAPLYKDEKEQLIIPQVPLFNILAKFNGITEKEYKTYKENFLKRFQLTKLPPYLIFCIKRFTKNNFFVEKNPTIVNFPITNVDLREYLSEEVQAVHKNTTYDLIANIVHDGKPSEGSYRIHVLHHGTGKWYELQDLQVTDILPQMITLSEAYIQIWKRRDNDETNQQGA
Method in brief: as §1

USP4 = molecular target: T4, USP4 (UniProt Q13107)
T4 sequence (whole entry): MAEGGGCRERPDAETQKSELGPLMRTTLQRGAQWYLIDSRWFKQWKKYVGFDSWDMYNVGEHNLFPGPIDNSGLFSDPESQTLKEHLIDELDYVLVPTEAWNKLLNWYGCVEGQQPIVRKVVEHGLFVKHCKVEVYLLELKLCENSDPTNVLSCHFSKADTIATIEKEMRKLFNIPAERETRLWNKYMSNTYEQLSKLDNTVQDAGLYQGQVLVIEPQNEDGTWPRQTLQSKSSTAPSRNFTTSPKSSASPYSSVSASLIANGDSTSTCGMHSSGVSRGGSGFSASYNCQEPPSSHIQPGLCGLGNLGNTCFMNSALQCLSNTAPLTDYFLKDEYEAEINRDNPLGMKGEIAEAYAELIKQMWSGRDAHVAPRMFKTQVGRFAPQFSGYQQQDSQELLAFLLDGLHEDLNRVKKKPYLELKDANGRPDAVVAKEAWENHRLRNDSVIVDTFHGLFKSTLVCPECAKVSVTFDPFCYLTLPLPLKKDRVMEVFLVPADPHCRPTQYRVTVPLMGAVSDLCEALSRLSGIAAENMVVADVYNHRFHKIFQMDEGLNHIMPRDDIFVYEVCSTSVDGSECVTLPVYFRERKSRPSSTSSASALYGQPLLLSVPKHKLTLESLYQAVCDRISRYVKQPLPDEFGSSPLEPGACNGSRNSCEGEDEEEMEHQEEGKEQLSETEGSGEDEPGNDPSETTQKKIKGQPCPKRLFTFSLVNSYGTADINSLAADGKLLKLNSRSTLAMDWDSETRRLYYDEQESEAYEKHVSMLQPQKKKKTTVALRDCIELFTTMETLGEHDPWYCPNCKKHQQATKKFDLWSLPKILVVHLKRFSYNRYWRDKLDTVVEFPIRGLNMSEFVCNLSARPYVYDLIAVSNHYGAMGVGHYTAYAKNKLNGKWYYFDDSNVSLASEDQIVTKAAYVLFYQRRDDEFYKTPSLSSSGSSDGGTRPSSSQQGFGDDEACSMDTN
Method in brief: as §1

Measured: log2 ratio of Biotin-Ahx-Ub-VS probe labelling

CN(C)C(=O)c1ccc(CNC(=O)CCl)cc1
inactive: USP34 0.0263 | USP36 0.0235 | USP38 0.231 | USP39 0.0923 | USP4 0.059
